In PubChem BioAssay AID504332 (National Center for Advancing Translational Sciences (NCATS), 2011):
The whole screen tested about 350,000 compounds, of which about 31,000 (8.9%) were called active. Another 15% or so got no clear call; they are omitted. What follows is part of a selection rich in actives, with near analogues and random picks from the rest. Entries that show only a call come without a potency. A number with no mark means an inactive call. Calls follow the shape of the dose curve; as a rule, active = well fitted inhibition curve with a large enough effect; inconclusive = small, poorly fitted or top-dose-only effect; inactive = no such curve, though single readings can be large or run the other way.

Target: Histone-lysine N-methyltransferase EHMT2 (Homo sapiens) (UniProt Q96KQ7)
Experiment: qHTS Assay for Inhibitors of Histone Lysine Methyltransferase G9a; also: nearly all actives have a fitted effect of over 75% in size
Conditions: G9a H3K9 monomethylation, AlphaScreen, 2 h; series mostly up to 59 µM
Procedure, shortened: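 Signal arises when biotinylated H3K9 peptide, once monomethylated, bridges streptavidin donor and antibody-captured acceptor beads. Enzyme at 20 nM was preincubated 15 min with test compounds; peptide 500 nM and SAM 20 uM then reacted for 2 h.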
Potency is read from the fitted curve at half-maximal effect.

Histone-lysine N-methyltransferase EHMT2 (Homo sapiens), sequence (Q96KQ7 913-1193 limits assumed): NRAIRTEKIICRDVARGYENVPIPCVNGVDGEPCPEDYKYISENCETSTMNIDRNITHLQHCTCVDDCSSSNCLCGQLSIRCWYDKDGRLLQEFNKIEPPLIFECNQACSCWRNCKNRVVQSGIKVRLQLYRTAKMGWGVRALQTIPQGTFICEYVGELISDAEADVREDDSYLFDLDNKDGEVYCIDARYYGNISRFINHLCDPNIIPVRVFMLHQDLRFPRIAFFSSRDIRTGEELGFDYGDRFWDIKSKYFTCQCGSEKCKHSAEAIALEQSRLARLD

| Structure (SMILES) | Potency | activity, negative = inhibition |
| --- | --- | --- |
| COc1ccc(Cn2c(=S)[nH]c3cc(C(=O)N4CCCCC4)ccc3c2=O)cc1 | inactive | – |
| Cc1n[nH]c(=O)n1-c1ccc(C(C)C)cc1 | inactive | – |
| COc1ccccc1NC(=O)c1sc2nc(C)c(C(=O)Nc3ccc(Cl)cc3)c(-c3ccc(Br)cc3)c2c1N | inactive | – |
| Cc1ccc(Cl)cc1NC(=O)CCS(=O)(=O)c1ccc(Br)s1 | inactive | – |
| COc1ccccc1N1CCN(C(=O)c2ccc(NC3=NC4CS(=O)(=O)CC4S3)cc2)CC1 (stereo unspecified) | inactive | – |
| O=C(Nc1ccccc1N1CCN(C(=O)c2ccccc2)CC1)c1ccco1 | – | -3.56% [at 102 µM] |
| Brc1ccc(C2CC(c3ccccc3)=Nc3ccccc3N2)cc1 (stereo unspecified) | 39.8 µM (active) | – |
| O=C(COC(=O)C1(c2ccc(F)cc2)CCCC1)N1CCNC1=O | – | 19.8% [at 12.7 µM] |
| C=CCn1c(-c2ccccc2OCC)n[nH]c1=S | 7.08 µM (active) | – |
| Cc1ccc2[nH]c(=O)c(CN(CCCN(C)C)C(=O)Nc3cccc(Cl)c3)cc2c1 | inactive | – |
| COc1ccc(OC)c(S(=O)(=O)N2CCCC(C(=O)N3CCC(C(N)=O)CC3)C2)c1 (stereo unspecified) | inactive | – |
| COc1ccccc1N(C(=O)Cn1nnc2ccccc21)C(C(=O)NCc1ccco1)c1ccc(C)o1 (stereo unspecified) | 50.1 µM (active) | – |
| Cc1ccccc1-c1nc(SCC(=O)N(C)c2ccccc2)c2c(=O)n(C)c(=O)n(C)c2n1 | inactive | – |
| Brc1ccc2nc(N3CCCC3)sc2c1 | inactive | – |
| O=C(c1c(F)cccc1Cl)N1CCN(S(=O)(=O)c2ccc3c(c2)OCCCO3)CC1 | inactive | – |
| CC(=O)Nc1ccc(C(=O)N(C2=NC(C)CS2)c2ccc(Cl)cc2)cc1 (stereo unspecified) | inactive | – |
| COc1ccc(OCC(=O)NNC(=O)c2ccc(-c3ccccc3)cc2)cc1 | 79.4 µM (active) | – |
| C=CCn1c(SCc2c(C)noc2C)nc2sc3c(c2c1=O)CCC(C)C3 (stereo unspecified) | 39.8 µM (active) | – |
| CC(C)(Oc1ccc(Cl)cc1)C(=O)OCC(=O)NCCc1ccc(S(N)(=O)=O)cc1 | inactive | – |
| Oc1ccccc1/C=N/n1c(-c2cccs2)n[nH]c1=S | 1.58 µM (active) | – |
| O=C(COC(=O)CNS(=O)(=O)c1ccc(F)c(F)c1F)NC1CCCC1 | inactive | – |
| N/C(=N\OC(=O)c1ccc2c(c1)OCO2)c1ccc(Br)cc1 | inactive | – |
| CCOC(=O)c1c(-c2ccc(OC)cc2)oc2ccc(OCc3ccc(C(=O)OC)cc3)cc12 | inactive | – |
| COc1ccc(OC)c2sc(N3CCN(C(=O)C4COc5ccccc5O4)CC3)nc12 (stereo unspecified) | inactive | – |
| COc1ccc(CNC(=O)[C@H](Cc2c[nH]c3ccccc23)NC(C)=O)cc1OC | inactive | – |
| Cc1cccc(NC(=O)C2CCCN2S(=O)(=O)c2cccc3nsnc23)c1C (stereo unspecified) | inactive | – |

| Structure (SMILES) | Potency | activity, negative = inhibition |
| --- | --- | --- |
| C=CCNC(=S)NNC(=O)COc1c(Cl)cc(Cl)cc1Cl | 8.91 µM (active) | – |
| N/C(=N\OC(=O)/C=C/c1ccccc1)c1ccc(Br)cc1 | inactive | – |
| Cc1nnc(SCC(=O)NC2CCCC2)s1 | inactive | – |
| O=C(CNS(=O)(=O)c1ccc2ccccc2c1)Nc1ccc(F)c(F)c1F | – | 2.41% [at 12.7 µM] |
| Cc1ccc(F)cc1NC(=O)CCSc1nc(-c2ccco2)cc(C(F)(F)F)n1 | inactive | – |
| O=S(=O)(c1ccc(Br)cc1)N1CCC(c2nc3ccccc3[nH]2)CC1 | 70.8 µM (active) | – |
| O=C(CCc1cn(Cc2ccc(F)cc2)c2ccccc12)NC1CCCCC1 | inactive | – |
| CC(=O)Nc1ccc(S(=O)(=O)Nc2cc(C)cn(Cc3ccc(C)cc3)c2=O)cc1 | 44.7 µM (active) | – |
| CCSc1ncc(Cl)c(C(=O)Nc2cc(C)ccc2C)n1 | inactive | – |
| Cc1ccc(-c2nn3c(=O)cc(CN4CCN(C(=O)Nc5cccc(C(F)(F)F)c5)CC4)nc3s2)cc1 | inactive | – |
| O=C(Cn1nnc(-c2ccccc2)n1)NC(=O)NC1CCCC1 | inactive | – |
| CCOc1ncccc1C(=O)OCC(=O)N1c2ccccc2CC1C (stereo unspecified) | inactive | – |
| Cn1c(=O)n(Cc2c(F)cccc2Cl)c(=O)c2c1nc1n2CCN1c1ccc(F)cc1 | inactive | – |
| Cc1cc2ccccc2n1CCNC(=O)c1ccc(F)cc1 | inactive | – |
| COc1ccc(Cc2nnc(SCC(=O)N(c3ccccc3)C(C)C)n(N)c2=O)cc1 | inactive | – |
| CCOC(=O)CSc1nnc(-c2ccco2)n1C | – | -7.88% [at 102 µM] |
| COC(=O)/C(NC(C)=O)=C(\C)c1ccc(Cl)cc1 | inactive | – |
| CCOc1cccc(CC(=O)N2CCc3c([nH]c4ccccc34)C2c2ccc(F)cc2)c1OCC (stereo unspecified) | inactive | – |
| CCOc1cc(/C=C2\SC(N3CCCC(C)C3)=NC2=O)ccc1O (stereo unspecified) | inactive | – |
| O=C(OCc1nc2ccccc2[nH]1)C1CCCCC1 | inactive | – |
| CC(=O)Nc1cccc(C(=O)Nc2nc(C)cs2)c1 | inactive | – |
| CC1CCC2(CC1)N=C(c1ccccc1)C(=O)N2CC(=O)Nc1ccc(F)c(Cl)c1 (stereo unspecified) | inactive | – |
| CC(OC(=O)c1ccc(S(=O)(=O)N2CCOCC2)cc1)c1ccccc1 (stereo unspecified) | inactive | – |
| CCc1nnc(NS(=O)(=O)c2ccc(NC(=S)NC(=O)/C=C/c3cccs3)cc2)s1 | 44.7 µM (active) | – |
| CCOC(=O)c1cccc(NC(=O)C(Cc2ccccc2)NS(=O)(=O)c2cccc3nsnc23)c1 (stereo unspecified) | inactive | – |
| O=C(O)c1ccc(/C=N/Nc2nc(N3CCCCC3)nc(N3CCCCC3)n2)cc1 | inactive | – |

| Structure (SMILES) | Potency | activity, negative = inhibition |
| --- | --- | --- |
| O=C(c1cc(COc2ccc(F)c(F)c2)on1)N1CCOCC1 | – | -4.01% [at 0.501 µM] |
| Cc1cc(C)n2nc(C(=O)OC(C)C(=O)c3cc(C)c(C)cc3C)nc2n1 (stereo unspecified) | – | 20.5% [at 0.501 µM] |
| O=C(Nc1ccc(OC(F)(F)F)cc1)C1CCCN(S(=O)(=O)c2ccc(Br)s2)C1 (stereo unspecified) | inactive | – |
| Cn1nnc(NC(=S)NC(=O)c2ccccc2)n1 | 8.91 µM (active) | – |
| CCCCC(C(=O)OCC(=O)c1ccc(OC)cc1)N1C(=O)c2ccccc2C1=O (stereo unspecified) | inactive | – |
| CC(CCCc1ccccc1)NC(=O)c1nn(-c2ccc(Cl)cc2)nc1CO (stereo unspecified) | inactive | – |
| O=C(N[C@@H](Cc1ccccc1)C(=O)OCc1ccccc1)c1nc[nH]c1C(=O)NC1CCNCC1 | – | -7.95% [at 2.33 µM] |
| CC(C)c1ccc(NC(=O)Cn2nnc(C(=O)NCCc3ccccc3)c2N)cc1 | inactive | – |
| CCOc1ccccc1NC(=O)C1CCCN(S(=O)(=O)c2cn(C)cn2)C1 (stereo unspecified) | inactive | – |
| COc1cc(/C=C/C2=CC(C)(C)NC(=S)N2)cc(OC)c1OC | 39.8 µM (active) | – |
| O=C(Nc1ccc(F)cc1)N1CCN(c2ccc(F)cc2)CC1 | inactive | – |
| Cc1cc(NC(=O)CN2CCC(O)(c3cccc(F)c3)CC2)no1 | 8.91 µM (active) | – |
| CCOC(=O)C1(C)NC(c2ccco2)C2C(=O)N(c3ccccc3)C(=O)C21 (stereo unspecified) | inactive | – |
| COc1cc2nc(NCC(C)c3ccccc3)n3nc(-c4ccccc4)nc3c2cc1OC (stereo unspecified) | inactive | – |
| COCC(=O)N1CCCC(C(=O)c2ccc(C(F)(F)F)cc2)C1 (stereo unspecified) | inactive | – |
| CCc1ccc(Nc2nnc(SCC(=O)c3ccc4c(c3)NC(=O)CO4)s2)cc1 | 15.8 µM (active) | – |
| CN(C)c1ccc(NC(=O)CSc2n[nH]c(-c3ccco3)n2)cc1 | 44.7 µM (active) | – |
| Cc1onc(-c2ccccc2Cl)c1C(=O)OCc1nnc(-c2ccccc2)o1 | – | 28.6% [at 102 µM] |
| O=C(Cn1c(=O)n(-c2ccc(F)cc2)c(=O)c2sc3ccccc3c21)NC1CCCC1 | inactive | – |
| Cc1cccc(C(=O)N2CCCC(Nc3ccc(C(C)C)cc3)C2)n1 (stereo unspecified) | 56.2 µM (active) | – |
| COc1ccc(CCNC(=O)c2cnc3sc(N4CCCCCC4)nn3c2=O)cc1OC | inactive | – |
| Cc1ccc(C(=O)N2CCN(C(=O)N3CCOCC3)CC2)cc1 | inactive | – |
| CCOC(=O)c1cnc2c(C)cc(Cl)cc2c1NCCc1ccc(OC)c(OC)c1 | inactive | – |
| Cc1cccc(C(=O)Nc2ccc(-c3nc4ncccc4o3)cc2C)c1 | inactive | – |
| CC1=CC(C)(C)Nc2ccc(OC(=O)CN3C(=O)C4CCCCC4C3=O)cc21 (stereo unspecified) | inactive | – |
| COc1ccc(S(=O)(=O)N2CCSCC2)cc1 | inactive | – |

| Structure (SMILES) | Potency | activity, negative = inhibition |
| --- | --- | --- |
| COC(=O)c1ccc(NC(=O)c2cc(S(=O)(=O)N3CCC(C)CC3)cn2C)cc1 | inactive | – |
| Cc1cccc(-n2c(C)cc(/C=N\NC(=O)c3cccs3)c2C)c1 | inactive | – |
| N#CCSc1nn(-c2ccc(F)cc2)c(=S)s1 | inactive | – |
| COc1cccc(N2CC(C(=O)NCc3n[nH]c(=O)c4ccccc34)CC2=O)c1 (stereo unspecified) | – | -7.83% [at 2.33 µM] |
| Oc1c(C(c2ccco2)N2CCC3(CC2)OCCO3)sc2ncnn12 (stereo unspecified) | 35.5 µM (active) | – |
| FC(F)(F)c1nnc2sc(-c3ccco3)nn12 | inactive | – |
| CCCCc1ccc(NC(=O)CN2C(=O)NC(Cc3ccccc3)C2=O)cc1 (stereo unspecified) | – | 4% [at 102 µM] |
| CCN(CC)S(=O)(=O)c1ccc(C)c(NC(=O)COc2ccc(Br)cc2Cl)c1 | inactive | – |
| COc1cccc(/C=N\NC(=O)C2=NNC(=O)C2C)c1O (stereo unspecified) | inactive | – |
| CCc1cccc(NC(=O)Cn2nc(CC)n3c(cc4cc(C)ccc43)c2=O)c1 | inactive | – |
| COC(=O)c1ccc(OC)c(Cn2c(=O)n(Cc3ccccc3)c(=O)c3c2c2cc(OC)ccc2n3C)c1 | inactive | – |
| COc1ccc(C(=O)N2CCC(c3nc4ccccc4o3)CC2)cc1 | inactive | – |
| COc1ccc(N2CCN(Cc3nc4c(c(=O)[nH]c(=O)n4C)n3Cc3ccc(Cl)cc3)CC2)cc1 | inactive | – |
| CCc1cccc(NC(=O)C2CCCN(S(=O)(=O)c3ccc4[nH]c(=O)ccc4c3)C2)c1 (stereo unspecified) | inactive | – |
| Cc1cccc(-n2c(=O)c3c(c4cc(C)ccc4n3C)n(CC(=O)Nc3ccccc3Cl)c2=O)c1 | inactive | – |
| COc1cc(CNC(=O)c2cc3n(n2)CCCN(Cc2cccc(F)c2)C3=O)cc(OC)c1OC | inactive | – |
| O=C(CSc1nc2ccccc2nc1Cc1ccccc1)N1CCCCC1 | inactive | – |
| COCCSc1nnc(NC(=O)CCS(=O)(=O)Cc2ccccc2)s1 | inactive | – |
| Cc1cc(=O)n2nc(N3CCCC(C(=O)NCc4cccc(Cl)c4)C3)sc2n1 (stereo unspecified) | inactive | – |
| O=C(N/N=C/c1cc([N+](=O)[O-])ccc1O)/C(=C\c1cccs1)NC(=O)c1ccccc1 | inactive | – |
| COc1ccc(NC(=O)CS(=O)(=O)c2ccccc2)cc1 | inactive | – |
| Cc1ccc(CNC(=O)c2cccc3c2C(=O)c2ccc(N4CCC(C)CC4)cc2S3(=O)=O)cc1 | – | 6.64% [at 0.501 µM] |
| CC(CC(=O)N1CCN(c2ccccc2)CC1)c1ccccc1 (stereo unspecified) | inactive | – |
